# A selection: hits, their analogues and other compounds. The true share with any hit is near 8%.
# HT1080 IDH1KD tx: HT-1080 IDH1 knockdown cell toxicity (counter line); HT-1080 IDH1 knockdown viability, ATP luminescence, 48 h; Potency, µM (top dose mostly 46.1 µM), hits mostly cytotoxic; 2% of 360,000 active
#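 Assay cells: HT-1080 with IDH1 knockdown, 750 per well, RPMI/5% FBS. Exposure: 48 h at 37 °C following 2 h pre-incubation. Read: CellTiter-Glo luminescence; fitted concentration-response, curve class assigned.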
# HT1080NT lethal: kills 2HG-producing HT-1080-NT fibrosarcoma cells; HT-1080-NT fibrosarcoma viability, CellTiter-Glo ATP luminescence, 48 h; Potency, µM (titrated, usually from 46.1 µM), hits mostly cytotoxic; 1.6% of 360,000 active; AID 686970;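 also: NT is the 2HG producing partner of a matched IDH1 knockdown line; nearly all actives have a fitted effect of over 55% in size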
#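 Viability by CellTiter-Glo luminescence after 48 h compound exposure at 37C of HT-1080-NT cells (750/well, RPMI, 5% FBS). % activity scaled between DMSO wells and medium-only wells, then curve-fitted and categorized by curve class.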
# KB-V1 MDR tox: kills drug-selected multidrug resistant KB-V1 cells. 3.4% of 400,000 active. KB-V1 MDR cells viability, CellTiter-Glo, 72 h. AID 1347076. Potency, µM (doses to about 46.1 µM), hits mostly cytotoxic; also: nearly all actives have a fitted effect of over 60% in size
#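 Potencies derive from concentration-effect curves fitted to normalized luminescence (CellTiter-Glo) of KB-V1 cells treated for 72 h at 37 degrees C in phenol-red-free DMEM containing 10% FBS.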
# SW480 rerep: inducers of DNA re-replication in SW480 colon cancer cells; SW480 DNA re-replication, Hoechst DNA content imaging, 48 h; Potency, µM (series often up to 46.1 µM), hits mostly activators; 1.8% of 340,000 active; AID 624297; also: nearly all actives have a fitted effect of over 55% in size
#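 Hoechst fluorescence of nuclei (405 nm excitation, 500-530 nm emission) measured by plate-scanning imager after 48 hr compound exposure at 37 C; re-replication scored as increased number of nuclei with elevated intensity.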
# MCF10A rerep: induces DNA re-replication in MCF 10a normal breast cells; Potency, µM (doses to about 46.1 µM), most hits filed as activators; MCF 10A DNA re-replication, Hoechst nuclear intensity, 48 h; 2.9% of 350,000 active; also: nearly all actives have a fitted effect of over 50% in size
# KB-3-1 tox: kills parental KB-3-1 adenocarcinoma cells. Potency, µM (doses to about 46.1 µM), actives largely listed as cytotoxic. AID 1347075. KB-3-1 viability, CellTiter-Glo ATP luminescence, 72 h. 1.4% of 400,000 active; also: nearly all actives have a fitted effect of over 60% in size
#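 Here the drug-naive KB-3-1 line serves as comparator for MDR sub-line selectivity; cells received compound titrations, 72 h at 37 °C, then CellTiter-Glo readout.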
# Numbers stand for hits; – = inactive; ? = inconclusive; · = not tested or not shown; [ ] = remark or other dose. Calls follow the shape of the dose curve; as a rule, active = well fitted curve in the direction sought with a large enough effect; inconclusive = small, poorly fitted or top-dose-only effect, or another doubt; inactive = no such curve, though single readings can be large; an effect the other way counts as inactive or inconclusive.
SMILES,HT1080 IDH1KD tx,HT1080NT lethal,KB-V1 MDR tox,SW480 rerep,MCF10A rerep,KB-3-1 tox
CCOc1cc(CN2CCC(CO)(Cc3cccc(C(F)(F)F)c3)CC2)ccc1OC,21µM,21µM,–,–[1.84 µM],–,26µM
Cc1ccc(Cc2c(C)nc3nc(SCC(=O)NCCC(C)C)nn3c2C)cc1,·,·,–,·,·,–
CC(C)OC(=O)c1cc2c(ccn2C)n1CC(=O)N(Cc1ccccc1)c1ccccc1,–,–,14.6µM,?,18.4µM,?
COc1cc(C(=O)OCC(=O)NCCCc2ccccc2)ccc1OCC(C)C,–,–,–,–,–,–
O=C(Nc1cccc(Cl)c1N1CCCC1)c1cc2ccccc2o1,?,?,–,–,21µM,–
Cc1ccccc1NS(=O)(=O)c1cc(C(=O)N2CCc3ccccc3C2)ccc1C,–,–,7.3µM,–,?,–
Cc1ccc(NC(=O)CCCCCCCCCCC2COCCO2)c(C)c1 (stereo not drawn),–,–,18µM,?,–,–
COc1ccccc1CNc1ccc(-c2nc(-c3ccccn3)no2)cc1[N+](=O)[O-],·,·,–,·,·,–
N=c1c(C(=O)NCc2ccco2)cc2c(=O)n3ccccc3nc2n1C1CCCC1,–,–,?,21µM,21µM,–
COc1ccc(/C=N/NC(=O)CNC(=O)COc2ccccc2)cc1,–,–,–,–,–,–
COc1ccc(-n2nc(C(=O)N3CCN(c4cccc(C)c4C)CC3)c3c4ccccc4n(C)c3c2=O)cc1,·,·,–,·,·,–
CCNc1ccc(-c2nc(-c3ccco3)no2)cc1[N+](=O)[O-],·,·,?,·,·,–
Cc1ccc(C)c(Cn2c(=O)n(-c3ccccc3)c(=O)c3c4c(sc32)CCCC4)c1,·,·,–,·,·,–
Cc1ccc(NC(=O)C2CCCN(c3ncnc4onc(C)c34)C2)cc1Cl (stereo not drawn),·,·,–,·,·,–
CSCCC(c1nc2ccccc2[nH]1)n1c(-c2cc(C(F)(F)F)cc(C(F)(F)F)c2)nc2ccccc21 (stereo not drawn),21µM,33µM,?,·,·,–
CN(C)S(=O)(=O)N(CC(=O)NCCSCc1cccc(Cl)c1)c1ccccc1,·,·,?,·,·,–
COc1ccc(-c2cc3nc(C)cc(N)n3n2)cc1,16µM,?,?,–,–,?
COc1ccc(C(=O)OC2=C(C(=O)c3ccccc3)N(C)S(=O)(=O)c3ccccc32)cc1OC,·,·,–,·,·,–
CCCCNc1c(-c2ccc(SC3CCCCC3)c(OC)c2)nc2ccc(Cl)cn12,–,–,–,–,?,–
O=C(NCCCCNC(=O)C1CCCC1)C1CCCC1,–,–,–,–,–,–
O=C(C[n+]1ccncc1)c1ccc2ccccc2c1,·,·,–,·,·,?
C/C(CCC12CC3CC(CC(C3)C1)C2)=N\NC(N)=S,?,?,–,3.26µM,?,–
